According to PubChem BioAssay (NCI):
The panel holds about 79,000 compounds, 15% with a hit somewhere; the sample as a whole holds those more often. Unmarked numbers belong to inactive results. Activity calls are given as the source filed them. Cut-off read from the data, not from the text of the source: active = growth inhibition above about 70%; inactive = the rest.

Experiment: NCI Yeast Anticancer Drug Screen. Data for the sgs1 mgt1 strain (AID 161);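 note: 0% = growth of cultures given vehicle only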
Conditions: S. cerevisiae sgs1 mgt1 strain, at 5.0 µM (retest, dose inferred, filed as 0.5), stronger effect = higher value
Procedure, shortened: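 This yeast growth screen uses a strain with defined DNA-repair lesions; compound-treated growth is compared with vehicle-treated growth.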

| Compound | growth inhibition |
| --- | --- |
| CC1=CC2OC3CC4OC(=O)/C=C/C=C/C(C(C)O)OCC(=O)C(C)CC(=O)OCC2(CC1)C4(C)C31CO1 (centres undefined) | 31% |
| Cc1cc(=O)oc2c3c(ccc12)OC(c1ccc(Br)cc1)CC3=O (centres undefined) | 19% |
| OCC(O)C(O)C(O)/C=N\Nc1ccccc1 (centres undefined) | -5% |
| CN(C)Cc1ccc2[nH]c3c(c2c1)CCCC3 | 2% |
| CC(C)CCCC(C)C1CCC2C3CC=C4OC(=O)CCC4(C)C3CCC12C (centres undefined) | -35% |
| CC(C(=O)c1ccc2cc(Br)c3ccccc3c2c1)N(C)C (centres undefined) | -14% |
| O=[N+]([O-])c1ccccc1SCc1ccccc1 | 16% |
| C(=P(c1ccccc1)(c1ccccc1)c1ccccc1)[P+](c1ccccc1)(c1ccccc1)c1ccccc1 | 99% (active) |
| CCOC(=O)N1CCN(C(=S)N/N=C(\C)c2ncccn2)CC1 | -5% |
| CCC1(C)C(C#N)(C#N)C1(C#N)C#N | -36% |
| Cc1ccccc1C(O)(c1ccccc1C)C1(O)CCN(C)CC1 | 2% |
| Oc1c(C(Nc2ccccn2)c2ccccc2)ccc2cccnc12 (centres undefined) | -4% |
| Cc1ccc(C(CN(C)C)C(=O)c2ccccc2)cc1C (centres undefined) | -4% |
| COC(=O)/C=C(\NC1CC(OC2C[C@](O)(C(C)=O)Cc3c(O)c4c(c(O)c32)C(=O)c2c(OC)cccc2C4=O)OC(C)C1O)C(=O)OC (some centres undefined) | -3% |
| CC1(C)C/C(=N/NC(N)=S)C(=NO)/C(=N\NC(N)=S)C1 | 9% |
| Cc1cc2c(c(C(N)=O)c1C)-c1cccc(F)c1C2=O | 20% |
| CN(C)c1ccc(/C=C(\C#N)c2cccc(Cl)c2)cc1 | 4% |
| Cc1ccc(S(=O)(=O)NNc2nc(N(C)C)nc(N(C)C)n2)cc1 | 3% |
| CC(NNC(=S)NCc1ccccc1)c1cc2ccccc2cn1 (centres undefined) | 14% |
| COc1ccc(Cc2c(-c3ccc(C)cc3)n[nH]c(=O)c2C2C(=O)N(c3ccccc3)N=C2c2ccccc2)cc1 (centres undefined) | 97% (active) |

| Compound | growth inhibition |
| --- | --- |
| CC1(c2ccccc2)OC(=O)C=CC1=O (centres undefined) | 21% |
| CC1CCC(C)(C)c2cc([N+](=O)[O-])cc([N+](=O)[O-])c21 (centres undefined) | -4% |
| CC1(C)CC(=O)C(/C=N/c2nc(-c3cccc([N+](=O)[O-])c3)cs2)=C(O)C1 | 5% |
| O=[N+]([O-])C(=C1Nc2ccccc2N1)C(Cl)=C(Cl)Cl | 13% |
| COc1ccc2c(c1)C1(C)CCCC(C)(C(=O)O)C1C(Br)C2=O (centres undefined) | -12% |
| COc1cc(NCC(C)(O)CN2CCC(C)CC2C)c2ncccc2c1 (centres undefined) | 20% |
| ClC/C=C/c1ccccc1 | 3% |
| O=C(c1ccc(O)c(Br)c1)c1cc(Br)ccc1O | 73% (active) |
| COc1ccc(OP2(Oc3ccc(OC)cc3)=NP(Oc3ccc(OC)cc3)(Oc3ccc(OC)cc3)=NP(Oc3ccc(OC)cc3)(Oc3ccc(OC)cc3)=NP(Oc3ccc(OC)cc3)(Oc3ccc(OC)cc3)=N2)cc1 | 71% (active) |
| COc1ccccc1NC(=O)CSC(N)=O | 3% |
| Cc1ccc(N=C(N)Nc2ccc(C)cn2)nc1 | 4% |
| FC(F)(F)c1nc(Cl)nc2nc[nH]c12 | -3% |
| O=[N+]([O-])c1ccccc1CC(c1c[nH]c2ccccc12)c1c[nH]c2ccccc12 | -2% |
| O=C(O)C1CCCCC1.[Ag] | 99% (active) |
| CC(C)c1ccc(O)c(O)c(=O)c1 | 70% (active) |
| CC(C)(C)c1ccc(Sc2ncnc3ccccc23)cc1 | 2% |
| CC(C)NC(=O)CN1C(=O)NC(C)(c2ccccc2)C1=O (centres undefined) | -4% |
| COc1cccc(N2CCN(CC(O)COc3cc4c(c5c3CCCC5)CCCC4)CC2)c1 (centres undefined) | 34% |
| CC(CCN)(CCN)[N+](=O)[O-] | -4% |
